High-throughput results (PubChem)
Insulin prom up: MIN6 insulin promoter up-regulation. MIN6 insulin promoter-GFP reporter, high-content imaging; stronger effect = higher value. z-score at 5 µM. actives 0.3% (n = 190,000). AID 1625;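 active = z-score above 3 at 5 µM with at least 500 cells counted in the well; inconclusive = wells under 500 cells, flagged as cytotoxic or low count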
Insulin prom inh: TRM-6 insulin promoter activity inhibition | TRM-6 cells (human fetal islet line), insulin promoter-eGFP reporter, imaging; reporter expression induced with tamoxifen | actives 0.9% (n = 130,000) | inhibition, % at 2 µM;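 active = inhibition above the mean plus 3 SD, with well images judged a real hit on visual review, cut at about 60% in these data, passing the limit was not always enough; inconclusive = inhibition over the cutoff but images rejected on review; inactive = inhibition not above the cutoff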
WT yeast gro inh: growth inhibition of WT yeast, mitochondrial fusion screen; AID 1362; actives 2.1% (n = 190,000); inhibition, % at 10 µM; mitochondrial fusion phenotypic screen, WT strain; in the data active = inhibition above about 58%; tested in S. cerevisiae
Autophagy HCS: autophagy modulation, high-content screen. actives 0.98% (n = 190,000). AID 463193. MEF GFP-LC3 puncta imaging; test concentration mostly 10 µM. calls only at 10 µM (by protocol);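 active = percentage of spot-positive cells more than 3 SD above its plate mean, without a fluorescence outlier flag or 80% toxicity; inconclusive = no clear call, values can overlap the other calls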;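 also: spot-positive cell cutoff set from DMSO-treated cells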
Lmaj promast: reduces viability of Leishmania major promastigotes; AID 1063; resazurin fluorescence viability; actives 9% (n = 200,000); inhibition, % at 10 µM; in the data active = inhibition above about 50%;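 also: promastigotes grown with compound for 44 hours at 28 °C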
The depositor's hits bear a star; i = inactive; ? = inconclusive; . = no result shown; + = active, no number. Compounds with a hit are over-represented: about 11% of the library has one in this group of screens.

SMILES | Insulin prom up | Insulin prom inh | WT yeast gro inh | Autophagy HCS | Lmaj promast
CCCCn1c(=O)[nH]c2nc3cc(N)ccc3nc2c1=O | 4.8* | . | -13 | i | 10
Cn1c(=O)c2c(nc(CN3CCc4ccccc4C3)n2Cc2cccc(Cl)c2)n(C)c1=O | -0.35 | . | 6 | i | 56*
Cc1oc2c(c1C(=O)O)C(=O)c1ccccc1C2=O | 0.3 | -16 | -5 | i | 100*
CCN1CCN(C(c2ccccc2OC)c2nnnn2C2CCCCC2)CC1 (stereo unspecified) | 0.12 | . | 5 | i | 10
O=C(CSc1nc2ncc(Br)cc2[nH]1)c1cccc([N+](=O)[O-])c1 | 0.34 | -18 | 16 | i | 54*
CNC(=O)c1nn(-c2ccc(Cl)cc2)ccc1=O | -0.02 | 63 | 98* | i | -2
CC(C)CCN(C(=S)Nc1cccc(F)c1)C(C)c1cccs1 (stereo unspecified) | . | 7 | 59* | i | 21
Cc1ccc(S(=O)(=O)N2CCC(C(=O)NCCN3CCCCCC3)CC2)cc1 | 0.36 | -15 | 15 | i | 100*
CCCCC(=O)NC(=S)Nc1cccc(Cl)c1N1CCCCC1 | 0.12 | . | 10 | i | 11
CCOC(=O)c1c(NC(=O)C(C)N2CCN(C(=O)c3ccco3)CC2)sc2c1CCCC2 (stereo unspecified) | -0.49 | 42 | 70* | i | 40
O=C(/C=C/c1ccc([N+](=O)[O-])cc1)NCc1ccccn1 | -0.25 | -25 | -12 | i | 12
CCC/C(O)=C1\C(=O)CC(c2ccccc2)CC1=NCCc1c(C)[nH]c2ccc(C)cc12 (stereo unspecified) | -0.39 | -32 | 16 | i | 58*
CCOc1ccc(C(=O)NC(=S)Nc2ccc(N3CCCCC3)cc2)cc1[N+](=O)[O-] | -0.39 | 0 | 28 | i | 99*
CCOc1cc(/C=C2\C(=O)N(c3nc(-c4ccc(Br)cc4)cs3)N=C2c2ccccc2)ccc1O | . | 17 | 1 | i | 100*
Cc1cccc(-c2nnc(SCC(=O)Nc3ncccn3)n2C)c1 | -0.07 | 9 | 8 | i | -7
CCN1CC=C2C(C#N)=C(N)C(C#N)(C#N)C(CCc3ccccc3)C2C1 (stereo unspecified) | . | -85 | 6 | + | 14
CCOC(=O)N1CCN(C(=O)NC2CCCCC2)CC1 | 3.7* | -30 | -7 | i | -4
COC(=O)c1ccc2c(=O)n(Cc3ccc4c(c3)OCO4)c(SCC(=O)N3CCCC3)nc2c1 | -0.14 | . | . | . | .
O=c1oc2cc(O)ccc2cc1-c1nc2c(s1)CCc1ccccc1-2 | . | i | 98* | ? | -12
Cc1ccc(C)c(CSc2nc3[nH]ncc3c(=O)[nH]2)c1 | -0.25 | -222 | -8 | i | 10
O=C(NNCC(O)COc1ccccc1)c1ccccc1 (stereo unspecified) | -0.05 | -6 | 10 | i | -3
O=S(=O)(c1ccc(F)cc1)N(CCO)CC(O)Cn1c2ccccc2c2ccccc21 (stereo unspecified) | -0.02 | -225 | 27 | i | 25
O=C(NCC1CCCO1)NC12CC3CC(CC(C3)C1)C2 (stereo unspecified) | -0.55 | . | 9 | i | -10
S=C(NCc1ccccc1Cl)Nc1ccccc1Cl | 0.08 | -12 | 46 | i | 11
CCN(CC)C(NC(=O)c1ccccc1)C(=O)c1ccccc1 (stereo unspecified) | -0.22 | 3 | -4 | i | 2
SMILES | Insulin prom up | Insulin prom inh | WT yeast gro inh | Autophagy HCS | Lmaj promast
O=C(CCN1C(=O)C2C3CC(C(Br)C3Br)C2C1=O)OCC(=O)c1ccccc1 (stereo unspecified) | 2.3 | 24 | -4 | i | 15
CN=C(Nc1cc(Cl)ccc1Cl)SC1CC(=O)N(c2ccc(C(=O)OC)cc2)C1=O (stereo unspecified) | -0.17 | 12 | 69* | i | 34
COc1ccc(-c2cc(C(F)(F)F)nc(SCCC(=O)N3CCN4CCCC4C3)n2)cc1 (stereo unspecified) | -0.37 | -43 | -3 | i | 55*
Cc1ccc(Cl)cc1N1CCN(C(=O)c2cc3c(=O)[nH]c4ccccc4c3n2C)CC1 | -1.4 | -33 | 29 | i | 32
O=C(c1c(F)c(F)c(F)c(F)c1F)N(Cc1ccccc1)Cc1ccccc1 | . | -21 | 66* | i | 8
COc1ccc(NC(=O)CCN2CCN(S(=O)(=O)c3ccc(OC)cc3)CC2)cc1 | 0.2 | -24 | -2 | i | -2
CCc1ccc(NC(=O)CCc2nc3ccccc3[nH]2)cc1 | -0.67 | -64 | -7 | i | -6
COCCN(Cc1ccccc1)C(=S)Nc1ccc(Cl)cc1 | . | -14 | 50 | i | 46
CC(C)C(=O)NC(=S)Nc1ccc(S(=O)(=O)N(C)Cc2ccccc2)cc1 | -1.3 | 0 | 59* | i | 38
O=C(CCNc1cc(Cl)cc(Cl)c1)c1ccco1 | 1.7 | 20 | -9 | i | 10
COc1ccc(-n2nccc2-c2nn(-c3cccc(OC)c3)c(=O)n(C)c2=O)cc1 | -0.67 | -25 | 9 | i | 7
CCNC(=O)NC(=O)CSc1ccccc1F | 0.2 | -29 | 11 | i | 0
O=C(Nc1ccc2c(c1)OCCO2)N1CCN(Cc2ccccc2)CC1 | -0.97 | 33 | -7 | i | -2
CN(C)CCNCCCOc1ccccc1-c1ccccc1 | -0.38 | . | -1 | i | 98*
CCCCC(=O)N/N=C/c1ccc(N2CCOCC2)c([N+](=O)[O-])c1 | -0.49 | 38 | -5 | i | 0
CC(=O)NC1(NC(C)=O)CCN(C)CC1 | . | -65 | -1 | i | -4
CCc1ccc2nc(SCC(=O)N3CC(=O)Nc4ccccc43)c(C#N)cc2c1 | 2 | -212 | -11 | + | 25
O=C(/C(=C/O)N=Nc1ccccc1)c1ccncc1 | -0.21 | 21 | 2 | i | 4
N/C(=N\OC(=O)CCn1cccc(C(F)(F)F)c1=O)c1ccc(Cl)cc1 | -0.38 | . | . | . | .
C[N+]1(CCC(=O)c2ccccc2)CCCCC1 | 0.48 | 64* | -12 | i | 33
O=C(Nc1ccccc1N1CCOCC1)c1cccnc1 | -0.01 | -8 | -11 | i | -6
COc1ccc2c(=O)c3c(=O)n(Cc4ccco4)c(-c4ccc(C)cc4)nc3oc2c1 | -0.74 | 29 | 16 | i | 59*
Clc1ccc(-c2c[n+](Cc3cccc(Cl)c3)c3n2CCC3)cc1 | -0.57 | 25 | -10 | i | 100*
Cc1cccc(OCCOCCSc2ncccn2)c1 | -0.49 | 12 | -3 | i | 0
COc1ccc(OC)c(C(=O)COC(=O)C2CC3CCCC(C2)C3=O)c1 (stereo unspecified) | 0.36 | -39 | 1 | i | -7
SMILES | Insulin prom up | Insulin prom inh | WT yeast gro inh | Autophagy HCS | Lmaj promast
Cc1cccc(C2CC3(CC(C)(C)NC(=S)N3)Oc3cc(O)ccc32)c1 (stereo unspecified) | . | -67 | -4 | i | 22
COC(=O)c1ccc(NC(=O)CN2CCN(S(=O)(=O)c3cc(Cl)ccc3OC)CC2)cc1 | 0.39 | 23 | 3 | i | 99*
CCN1CCN(Cc2ccc(OC)c(OCc3ccccc3)c2)CC1 | 0.61 | -86 | 8 | i | 17
COc1ccc2nc3sc(C(=O)NCCCN4CCc5ccccc5C4)cc3cc2c1 | -0.36 | 11 | 17 | i | 100*
O=C(c1ccc(COc2ccccc2Br)cc1)N1CCCCC1 | 0.23 | 36 | 2 | i | 70*
Cc1ccccc1S(=O)(=O)/N=C(/c1ccccc1)N1CCOCC1 | 0.1 | . | -10 | i | -1
COc1ccc(OC)c(NC(=O)COC(=O)Cc2ccc(Br)cc2)c1 | -0.61 | 36 | 67* | i | 4
Cc1ccc(NC(=O)CC(O)(C(F)(F)F)C(F)(F)F)cc1 | -0.26 | 77* | 24 | i | -4
c1ccc(-c2noc(-c3ccc4c(c3)OCO4)n2)nc1 | 0.56 | . | 64* | i | -6
COCc1ccc(O)c2ncccc12 | -0.23 | 10 | 4 | i | 100*
CCCc1cc2c(=O)c(-c3ccc4c(c3)OCCO4)coc2cc1OC(=O)c1ccco1 | 0.32 | -18 | 2 | i | -8
